From the supplement of paper PMC10849652
The full data set covers some 7,900 targets. This sample favours those with a hit. About 0.6% of all pairs of compound and target were hits. Values without a mark were called inactive.

How the values were obtained:
Assay in all cases: log2 fold change, soluble protein after heating vs DMSO (PISA); higher = thermal stabilisation; K562 cells, 10 uM, 30 min; active = over 0.2 and 3.5 SD of the protein, either way, in both replicates (recomputed)
bafetinib = compound: Cc1ccc(NC(=O)c2ccc(CN3CC[C@H](N(C)C)C3)c(C(F)(F)F)c2)cc1Nc1nccc(-c2cncnc2)n1 [bafetinib]
How it was run: (§1)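 K562 cells (2×10^6 cells/mL) were treated with 10 μM compound for 30 min, and aliquots were heated for 3 min over 48°C-58°C. Pooled aliquots were extracted in PBS with 0.5% NP-40 at 4°C, and the supernatant after 21,000xg for 90 min was measured by TMTpro 16plex LC-MS/MS with channel sums equalised. Reported thermal stability, relative to control samples and from duplicates, is a log2 fold change.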

[1] = compound: Cc1cccc(CC(=O)N2CCc3c2ccc(-c2cn(C)c4ncnc(N)c24)c3F)n1
How it was run: as §1

nilotinib = compound: Cc1cn(-c2cc(NC(=O)c3ccc(C)c(Nc4nccc(-c5cccnc5)n4)c3)cc(C(F)(F)F)c2)cn1 [nilotinib]
How it was run: as §1

[2] = compound: Cc1nc(Nc2n[nH]c3c2CN(C(=O)N[C@H](CN(C)C)c2ccccc2)C3(C)C)c2sccc2n1
How it was run: as §1

dasatinib = compound: Cc1nc(Nc2ncc(C(=O)Nc3c(C)cccc3Cl)s2)cc(N2CCN(CCO)CC2)n1 [dasatinib]
How it was run: as §1

[3] = compound: Cc1ncc(-c2ccnc(Nc3ccc(S(C)(=O)=O)cc3)n2)n1C(C)C
How it was run: as §1

[4] = compound: Cn1cc(-c2ccc3c(c2)CCN3C(=O)Cc2cccc(C(F)(F)F)c2)c2c(N)ncnc21
How it was run: as §1

[5] = compound: Cn1cc(-c2ccc3nnc(C(F)(F)c4ccc5ncccc5c4)n3n2)cn1
How it was run: as §1

tipifarnib = compound: Cn1cncc1[C@@](N)(c1ccc(Cl)cc1)c1ccc2c(c1)c(-c1cccc(Cl)c1)cc(=O)n2C [tipifarnib]
How it was run: as §1

mubritinib = compound: FC(F)(F)c1ccc(/C=C/c2nc(COc3ccc(CCCCn4ccnn4)cc3)co2)cc1 [mubritinib]
How it was run: as §1

[6] = compound: NC(=O)Nc1cc(-c2cccc(F)c2)sc1C(=O)N[C@H]1CCCNC1
How it was run: as §1

[7] = compound: NC(=O)c1cnc(N[C@@H]2CCCC[C@@H]2N)nc1Nc1cccc(-n2nccn2)c1
How it was run: as §1

[8] = compound: NC1(c2ccc(-c3nc4ccn5c(=O)[nH]nc5c4cc3-c3ccccc3)cc2)CCC1
How it was run: as §1

[9] = compound: NCC(=O)Nc1ccc(-n2nc(C(F)(F)F)cc2-c2ccc3c(ccc4ccccc43)c2)cc1
How it was run: as §1

entinostat = compound: Nc1ccccc1NC(=O)c1ccc(CNC(=O)OCc2cccnc2)cc1 [entinostat]
How it was run: as §1

vorinostat = compound: O=C(CCCCCCC(=O)Nc1ccccc1)NO [vorinostat]
How it was run: as §1

citarinostat = compound: O=C(CCCCCCNC(=O)c1cnc(N(c2ccccc2)c2ccccc2Cl)nc1)NO [citarinostat]
How it was run: as §1

silmitasertib = compound: O=C(O)c1ccc2c(c1)nc(Nc1cccc(Cl)c1)c1ccncc12 [silmitasertib]
How it was run: as §1

[10] = compound: O=C1NC(=O)C(c2cnc3ccccn23)=C1c1cn2c3c(cc(F)cc13)CN(C(=O)N1CCCCC1)CC2
How it was run: as §1

[11] = compound: c1cc(OCCN2CCCCC2)cc(-c2n[nH]c3ccc(-c4nnc[nH]4)cc23)c1
How it was run: as §1

Chain of UniProt Q9H300 (Q9H300 whole entry, looked up): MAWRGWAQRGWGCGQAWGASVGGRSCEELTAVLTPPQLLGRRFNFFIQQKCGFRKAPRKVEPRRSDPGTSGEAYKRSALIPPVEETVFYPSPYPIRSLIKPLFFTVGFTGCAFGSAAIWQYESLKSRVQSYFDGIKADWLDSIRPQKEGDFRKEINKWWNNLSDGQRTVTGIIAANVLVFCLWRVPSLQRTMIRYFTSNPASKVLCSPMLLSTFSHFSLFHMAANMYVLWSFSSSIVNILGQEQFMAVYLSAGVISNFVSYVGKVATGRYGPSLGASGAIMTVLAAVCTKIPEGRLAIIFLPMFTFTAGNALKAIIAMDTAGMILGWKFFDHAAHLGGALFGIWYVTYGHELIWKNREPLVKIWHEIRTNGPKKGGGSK
Chain of UniProt P43686 (P43686 whole entry, looked up): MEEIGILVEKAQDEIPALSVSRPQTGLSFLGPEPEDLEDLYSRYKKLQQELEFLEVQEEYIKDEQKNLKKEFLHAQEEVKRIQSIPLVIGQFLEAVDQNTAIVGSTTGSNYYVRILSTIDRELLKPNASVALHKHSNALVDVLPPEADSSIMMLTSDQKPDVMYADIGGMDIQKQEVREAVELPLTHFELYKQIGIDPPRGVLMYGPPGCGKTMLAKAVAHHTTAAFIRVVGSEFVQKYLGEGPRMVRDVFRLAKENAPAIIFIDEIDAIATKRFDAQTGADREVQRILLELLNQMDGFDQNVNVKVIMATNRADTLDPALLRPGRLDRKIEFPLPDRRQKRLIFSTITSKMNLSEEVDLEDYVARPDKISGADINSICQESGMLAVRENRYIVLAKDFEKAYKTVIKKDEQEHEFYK
Chain of UniProt Q93096 (Q93096 whole entry, looked up): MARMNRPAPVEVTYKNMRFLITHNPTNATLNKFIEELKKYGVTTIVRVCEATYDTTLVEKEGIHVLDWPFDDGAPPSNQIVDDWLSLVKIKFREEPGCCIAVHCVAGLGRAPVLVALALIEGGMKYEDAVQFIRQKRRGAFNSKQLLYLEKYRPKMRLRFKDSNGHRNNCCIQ
Chain of UniProt Q969N2 (Q969N2 whole entry, looked up): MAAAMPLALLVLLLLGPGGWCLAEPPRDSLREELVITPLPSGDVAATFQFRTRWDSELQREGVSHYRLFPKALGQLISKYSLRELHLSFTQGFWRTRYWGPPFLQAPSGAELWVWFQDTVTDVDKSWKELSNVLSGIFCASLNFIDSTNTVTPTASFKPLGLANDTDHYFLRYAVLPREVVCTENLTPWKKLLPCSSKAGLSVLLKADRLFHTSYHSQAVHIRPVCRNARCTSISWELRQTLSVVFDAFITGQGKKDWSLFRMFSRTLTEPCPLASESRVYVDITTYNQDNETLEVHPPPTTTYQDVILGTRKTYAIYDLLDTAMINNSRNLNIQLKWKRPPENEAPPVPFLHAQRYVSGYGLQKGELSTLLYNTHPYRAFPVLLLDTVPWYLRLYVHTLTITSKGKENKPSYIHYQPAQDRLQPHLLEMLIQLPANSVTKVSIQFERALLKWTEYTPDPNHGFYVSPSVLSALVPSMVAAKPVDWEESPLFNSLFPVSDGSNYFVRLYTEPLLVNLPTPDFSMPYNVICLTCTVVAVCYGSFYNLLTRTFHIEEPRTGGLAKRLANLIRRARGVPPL
Chain of UniProt O75340 (O75340 whole entry, looked up): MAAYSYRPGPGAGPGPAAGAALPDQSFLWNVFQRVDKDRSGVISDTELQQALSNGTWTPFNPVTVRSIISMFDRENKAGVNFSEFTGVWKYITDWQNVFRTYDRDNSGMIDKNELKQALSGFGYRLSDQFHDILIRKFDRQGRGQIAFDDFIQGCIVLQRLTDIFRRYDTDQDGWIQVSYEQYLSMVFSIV
Chain of UniProt Q8WXF1 (Q8WXF1 whole entry, looked up): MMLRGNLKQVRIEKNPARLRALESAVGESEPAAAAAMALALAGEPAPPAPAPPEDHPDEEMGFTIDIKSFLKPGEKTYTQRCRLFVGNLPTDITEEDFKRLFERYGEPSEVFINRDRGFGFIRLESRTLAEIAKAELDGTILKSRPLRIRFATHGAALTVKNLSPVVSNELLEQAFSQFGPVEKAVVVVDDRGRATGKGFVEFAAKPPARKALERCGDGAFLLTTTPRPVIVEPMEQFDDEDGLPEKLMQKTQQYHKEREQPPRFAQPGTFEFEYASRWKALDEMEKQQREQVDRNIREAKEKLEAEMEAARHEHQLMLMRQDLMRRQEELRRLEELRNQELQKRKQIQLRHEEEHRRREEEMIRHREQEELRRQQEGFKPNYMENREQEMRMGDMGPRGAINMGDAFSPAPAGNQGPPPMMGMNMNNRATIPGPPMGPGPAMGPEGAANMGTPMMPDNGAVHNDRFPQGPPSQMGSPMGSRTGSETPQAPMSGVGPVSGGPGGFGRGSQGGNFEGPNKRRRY
Chain of UniProt Q5VTL8 (Q5VTL8 whole entry, looked up): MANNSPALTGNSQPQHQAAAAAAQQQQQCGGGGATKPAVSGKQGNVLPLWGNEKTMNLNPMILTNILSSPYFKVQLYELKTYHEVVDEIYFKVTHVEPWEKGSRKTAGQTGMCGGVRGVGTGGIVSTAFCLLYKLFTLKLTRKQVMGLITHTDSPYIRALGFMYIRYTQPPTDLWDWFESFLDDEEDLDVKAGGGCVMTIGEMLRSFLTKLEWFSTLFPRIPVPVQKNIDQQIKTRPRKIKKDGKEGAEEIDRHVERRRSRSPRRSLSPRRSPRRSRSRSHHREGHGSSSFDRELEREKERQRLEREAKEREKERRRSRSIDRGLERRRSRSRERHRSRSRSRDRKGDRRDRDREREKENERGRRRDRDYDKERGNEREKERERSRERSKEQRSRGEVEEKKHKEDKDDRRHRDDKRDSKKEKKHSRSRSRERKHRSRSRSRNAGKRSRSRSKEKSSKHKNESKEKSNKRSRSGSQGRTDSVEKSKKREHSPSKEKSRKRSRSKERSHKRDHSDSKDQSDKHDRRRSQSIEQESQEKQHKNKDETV
Chain of UniProt Q9UKL6 (Q9UKL6 whole entry, looked up): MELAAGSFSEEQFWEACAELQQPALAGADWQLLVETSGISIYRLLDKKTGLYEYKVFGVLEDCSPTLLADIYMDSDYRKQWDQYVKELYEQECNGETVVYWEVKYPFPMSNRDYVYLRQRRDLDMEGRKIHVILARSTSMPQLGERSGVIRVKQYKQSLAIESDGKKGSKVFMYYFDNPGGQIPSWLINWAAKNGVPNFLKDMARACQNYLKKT
Chain of UniProt Q15008 (Q15008 whole entry, looked up): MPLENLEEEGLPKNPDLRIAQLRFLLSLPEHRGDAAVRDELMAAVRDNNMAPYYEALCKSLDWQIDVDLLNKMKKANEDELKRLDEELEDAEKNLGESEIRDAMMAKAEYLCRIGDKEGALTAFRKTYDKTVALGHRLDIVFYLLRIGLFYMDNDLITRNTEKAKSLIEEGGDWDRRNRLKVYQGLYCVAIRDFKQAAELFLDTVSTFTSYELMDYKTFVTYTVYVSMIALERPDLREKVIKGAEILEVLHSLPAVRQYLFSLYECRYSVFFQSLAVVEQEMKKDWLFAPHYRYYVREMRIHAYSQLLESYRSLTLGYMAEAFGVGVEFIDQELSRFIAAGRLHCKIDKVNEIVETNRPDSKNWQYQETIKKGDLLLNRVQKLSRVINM
Chain of UniProt Q8NHP8 (Q8NHP8 whole entry, looked up): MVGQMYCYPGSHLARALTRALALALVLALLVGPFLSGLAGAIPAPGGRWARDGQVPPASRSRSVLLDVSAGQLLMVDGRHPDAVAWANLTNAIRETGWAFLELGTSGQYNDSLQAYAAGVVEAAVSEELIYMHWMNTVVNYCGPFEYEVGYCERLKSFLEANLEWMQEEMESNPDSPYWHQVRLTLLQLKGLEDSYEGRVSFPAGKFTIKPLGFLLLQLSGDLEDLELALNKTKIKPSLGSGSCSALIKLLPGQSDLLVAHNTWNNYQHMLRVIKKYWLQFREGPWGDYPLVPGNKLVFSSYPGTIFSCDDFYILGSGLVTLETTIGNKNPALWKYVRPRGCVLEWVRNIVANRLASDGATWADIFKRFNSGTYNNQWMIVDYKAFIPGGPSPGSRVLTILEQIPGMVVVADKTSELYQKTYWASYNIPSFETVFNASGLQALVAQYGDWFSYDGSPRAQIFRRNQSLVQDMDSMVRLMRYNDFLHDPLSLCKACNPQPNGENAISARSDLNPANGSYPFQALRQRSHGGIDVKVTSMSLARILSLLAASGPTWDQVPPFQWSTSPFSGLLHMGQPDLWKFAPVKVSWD
Chain of UniProt Q6P4A8 (Q6P4A8 whole entry, looked up): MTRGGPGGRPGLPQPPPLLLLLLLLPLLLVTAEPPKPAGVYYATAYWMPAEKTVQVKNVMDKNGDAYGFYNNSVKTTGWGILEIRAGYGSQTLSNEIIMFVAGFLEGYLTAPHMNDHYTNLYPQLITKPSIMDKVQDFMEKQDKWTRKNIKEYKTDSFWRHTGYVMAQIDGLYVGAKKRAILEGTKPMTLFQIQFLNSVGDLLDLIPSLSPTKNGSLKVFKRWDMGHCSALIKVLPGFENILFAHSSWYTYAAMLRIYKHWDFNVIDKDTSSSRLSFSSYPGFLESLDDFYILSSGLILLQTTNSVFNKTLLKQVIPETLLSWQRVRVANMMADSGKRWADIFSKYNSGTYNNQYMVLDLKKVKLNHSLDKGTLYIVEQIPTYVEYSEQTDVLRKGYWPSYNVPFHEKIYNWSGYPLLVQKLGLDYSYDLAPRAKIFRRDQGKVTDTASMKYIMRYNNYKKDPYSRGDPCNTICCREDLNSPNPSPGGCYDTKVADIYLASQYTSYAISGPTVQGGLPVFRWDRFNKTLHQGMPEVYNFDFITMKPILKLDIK
Chain of UniProt Q96PU8 (Q96PU8 whole entry, looked up): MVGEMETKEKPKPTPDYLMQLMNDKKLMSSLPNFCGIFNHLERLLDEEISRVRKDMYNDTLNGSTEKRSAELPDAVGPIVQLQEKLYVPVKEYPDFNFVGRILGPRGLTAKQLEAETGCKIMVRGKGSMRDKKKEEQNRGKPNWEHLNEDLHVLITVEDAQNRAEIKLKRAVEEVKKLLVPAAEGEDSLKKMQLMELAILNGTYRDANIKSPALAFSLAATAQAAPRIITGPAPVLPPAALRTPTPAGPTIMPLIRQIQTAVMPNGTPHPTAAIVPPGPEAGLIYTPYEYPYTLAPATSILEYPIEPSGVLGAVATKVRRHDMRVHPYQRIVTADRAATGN

| Target | log2 fold change (bafetinib) | log2 fold change [1] | log2 fold change (nilotinib) | log2 fold change [2] | log2 fold change (dasatinib) | log2 fold change [3] | log2 fold change [4] | log2 fold change [5] | log2 fold change (tipifarnib) | log2 fold change (mubritinib) | log2 fold change [6] | log2 fold change [7] | log2 fold change [8] | log2 fold change [9] | log2 fold change (entinostat) | log2 fold change (vorinostat) | log2 fold change (citarinostat) | log2 fold change (silmitasertib) | log2 fold change [10] | log2 fold change [11] |
| --- | --- | --- | --- | --- | --- | --- | --- | --- | --- | --- | --- | --- | --- | --- | --- | --- | --- | --- | --- | --- |
| PCTP (UniProt Q9UKL6) | -0.067 | -0.004 | -0.04 | 0.114 | -0.024 | -0.017 | 0.065 | 0.036 | -0.104 | 0.063 | -0.078 | -0.07 | -0.023 | -0.092 | 0.065 | -0.051 | 0.003 | 0.043 | -0.061 | 0.363 |
| PRKAB2 (UniProt O43741) | 0.027 | -0.01 | -0.022 | -0.184 | -0.16 | 0.082 | 0.142 | -0.034 | -0.046 | -0.02 | 0.204 | 0.248 | -0.077 | 0.162 | 0.186 | 0.099 | -0.1 | 0.031 | 0.121 | -0.47 |
| QKI (UniProt Q96PU8) | -0.001 | 0.058 | -0.015 | -0.105 | -0.029 | -0.093 | -0.007 | -0.036 | -0.015 | 0.003 | -0.057 | -0.137 | -0.086 | -0.084 | 0.006 | 0.06 | 0.026 | -0.012 | -0.071 | 0.064 |
| PLBD1 (UniProt Q6P4A8) | -0.143 | 0 | 0.021 | -0.029 | -0.063 | -0.035 | 0.041 | 0.081 | 0.038 | 0.052 | 0.008 | -0.061 | -0.076 | -0.039 | 0.008 | -0.038 | -0.018 | 0.003 | -0.027 | 0.409 |
| PIGT (UniProt Q969N2) | -0.042 | 0 | -0.029 | 0.046 | -0.031 | -0.028 | -0.011 | 0.003 | -0.029 | -0.037 | -0.01 | -0.002 | -0.077 | -0.002 | 0.018 | 0.05 | 0.04 | 0 | -0.01 | -0.089 |
| PARP1 (UniProt P09874) | 0.05 | -0.009 | -0.028 | -0.112 | -0.245 | 0.178 | 0.026 | 0.131 | -0.117 | 0.044 | -0.128 | -0.064 | -0.102 | -0.09 | 0.142 | 0.042 | 0.091 | 0.039 | -0.173 | 0 |
| PSMC4 (UniProt P43686) | 0.087 | 0 | -0.013 | 0.05 | 0.052 | -0.019 | -0.128 | -0.037 | 0.117 | -0.012 | 0.018 | -0.016 | 0.028 | 0.027 | -0.023 | -0.023 | -0.015 | -0.015 | 0.043 | -0.051 |
| QRSL1 (UniProt Q9H0R6) | -0.036 | 0.048 | -0.041 | -0.028 | -0.171 | 0.045 | 0.037 | 0.024 | 0.002 | -0.102 | -0.092 | -0.007 | -0.218 | -0.089 | 0.006 | -0.063 | 0.053 | -0.049 | -0.084 | -0.036 |
| PLBD2 (UniProt Q8NHP8) | -0.173 | -0.056 | -0.011 | 0.024 | -0.013 | -0.052 | 0.017 | 0.044 | 0.093 | 0.056 | -0.002 | 0.049 | -0.091 | -0.004 | -0.008 | -0.073 | 0.003 | 0.017 | 0.001 | -0.006 |
| PSMD6 (UniProt Q15008) | 0.115 | 0.008 | 0.022 | 0.054 | 0.059 | -0.014 | -0.083 | -0.035 | 0.03 | -0.012 | -0.028 | 0.037 | -0.024 | 0.082 | -0.045 | -0.001 | -0.017 | 0.011 | 0.039 | -0.063 |
| PARL (UniProt Q9H300) | -0.169 | 0.061 | 0.047 | -0.011 | 0.015 | 0.018 | 0.017 | 0.051 | -0.023 | 0.021 | 0.025 | -0.06 | -0.07 | -0.09 | 0.023 | -0.07 | 0.054 | 0.032 | -0.082 | -0.017 |
| PDCD6 (UniProt O75340) | -0.11 | -0.005 | -0.071 | 0.042 | -0.021 | -0.026 | 0.027 | 0.022 | -0.034 | 0.009 | -0.066 | -0.08 | 0.117 | -0.106 | 0.081 | 0.028 | 0.064 | -0.022 | -0.096 | -0.024 |
| POLR1A (UniProt O95602) | -0.11 | 0.004 | -0.051 | 0.046 | 0.046 | -0.003 | -0.16 | -0.057 | 0.019 | 0.069 | 0.044 | 0.012 | -0.208 | 0.172 | -0.012 | 0.098 | 0.018 | 0.033 | 0.036 | 0.045 |
| PTP4A1 (UniProt Q93096) | -0.023 | 0.013 | 0.039 | -0.049 | 0.108 | -0.299 (active) | 0.181 | 0.093 | -0.005 | 0.074 | -0.035 | -0.202 | -0.007 | 0.016 | 0.039 | -0.029 | 0.063 | -0.001 | -0.075 | 0.059 |
| PRPF38B (UniProt Q5VTL8) | -0.016 | -0.015 | 0.049 | -1.9 (active) | -0.022 | -0.008 | 0.012 | -0.04 | -0.067 | 0.004 | -0.199 | -0.019 | 0.017 | -0.203 | 0.006 | 0.033 | 0.028 | -0.246 | -0.006 | -0.19 |
| PSPC1 (UniProt Q8WXF1) | 0.015 | 0.088 | -0.004 | -0.179 | -0.02 | -0.112 | -0.003 | 0 | -0.004 | -0.033 | -0.001 | -0.039 | 0.021 | -0.027 | -0.014 | 0.14 | 0.067 | -0.032 | -0.074 | -0.057 |
